Compound activity (PubChem BioAssay)
HT1080-NT tox – qHTS for induction of synthetic lethality in tumor cells producing 2HG: qHTS for the HT-1080-NT fibrosarcoma cell line | HT-1080-NT fibrosarcoma viability, CellTiter-Glo ATP luminescence, 48 h | Potency, µM (top dose mostly 46.1 µM), for the others: top-dose activity, negative = less viability, actives largely listed as cytotoxic | actives 1.6% (n = 360,000) | AID 686970, 2013;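 further: NT is the 2HG producing partner of a matched IDH1 knockdown line; potency means the concentration at half of the fitted maximal effect; 0% = DMSO-treated cells and -100% = media-only wells without cells; nearly all actives have a fitted effect of over 55% in size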
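HT-1080-NT fibrosarcoma cells (2HG-overproducing), 750 cells/well in RPMI with 5% FBS, dosed after 2 h and incubated 48 h at 37C. CellTiter-Glo luminescence normalized to DMSO and no-cell wells; concentration-response curves fitted and classed.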
DT40 TDP1 CPT – qHTS for Inhibitors of human tyrosyl-DNA phosphodiesterase 1 (TDP1): qHTS in cells in presence of CPT; chicken DT40 Tdp1-/-;hTDP1 cells + 20 nM CPT, ATP luminescence, 48 h; Potency, µM (titrated, usually from 46.2 µM), for inactives: at the highest dose activity change, negative = growth inhibition, hits mostly inhibitors; actives 12% (n = 420,000); AID 686979, 2013; further: potency means the concentration at half of the fitted maximal effect; nearly all actives have a fitted effect of over 55% in size
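Cell growth measured by CellTiter-Glo luminescence after a minimum 48 h, 37 C compound exposure with 20 nM CPT in Tdp1-knockout DT40 cells stably expressing hTDP1, seeded 400/well; qHTS titration format.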
DT40 TDP1 no CPT – qHTS for Inhibitors of human tyrosyl-DNA phosphodiesterase 1 (TDP1): qHTS in cells in absence of CPT | AID 686978, 2013 | DT40 Tdp1-/- hTDP1 cells, no CPT, ATP luminescence, 48 h | Potency, µM (highest dose often 46.2 µM), inactives show top-dose activity change, negative = growth inhibition, actives largely listed as inhibitors | actives 15% (n = 420,000); further: potency means the concentration at half of the fitted maximal effect; nearly all actives have a fitted effect of over 55% in size
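Readout: luminescence from CellTiter-Glo after 30 min in the dark at RT. Cells: DT40 Tdp1-/- with stable hTDP1, 400/well. Exposure: compounds alone, ≥48 hr, 37 °C.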
HT1080 IDH1KD tx – qHTS for induction of synthetic lethality in tumor cells producing 2HG: qHTS for the HT-1080-IDH1KD cell line; HT-1080 IDH1 knockdown viability, ATP luminescence, 48 h; Potency, µM (titrated, usually from 46.1 µM), without a hit: at the highest dose activity, negative = toxicity, hits mostly cytotoxic; actives 2% (n = 360,000);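 further: potency means the concentration at half of the fitted maximal effect; 0% = DMSO wells and -100% = cell-free medium wells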
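HT-1080-IDH1KD cells (IDH1 knocked down), 750/well in RPMI with 5% FBS, treated with compound 48 h at 37 degrees C. Viability by CellTiter-Glo luminescence, normalised to DMSO and no-cell wells; concentration-response curves classed.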
IL1B secr inh – qHTS for Inhibitors of Inflammasome Signaling: IL-1-beta AlphaLISA Primary Screen; THP-1 LPS/ATP IL-1B secretion, AlphaLISA, 16 h; active compounds read low; activity change, % at 57.5 µM; actives 4.7% (n = 360,000); in the data active means activity change below about -50%; inconclusive means mostly about -30% to -49%
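Secreted IL-1B measured by AlphaLISA bead assay after 16 h compound exposure of THP-1 cells; compounds (final up to 57.5 uM) added 1 h before LPS (250 ng/mL) and ATP (1.25 mM) stimulation; lower signal means less secretion.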
ALOX12 inh – Primary qHTS assay for inhibitors of human arachidonate 12S-lipoxygenase (ALOX12): Round 2. Potency, µM (highest dose often 108 µM), without a hit: at the highest dose activity change, negative = inhibition, most hits filed as inhibitors. purified 12hLO, xylenol orange hydroperoxide absorbance. actives 1.1% (n = 580,000). Polyunsaturated fatty acid lipoxygenase ALOX12 (Homo sapiens), P18054; further: potency means the concentration at half of the fitted maximal effect
Target sequence (P18054 whole entry, looked up): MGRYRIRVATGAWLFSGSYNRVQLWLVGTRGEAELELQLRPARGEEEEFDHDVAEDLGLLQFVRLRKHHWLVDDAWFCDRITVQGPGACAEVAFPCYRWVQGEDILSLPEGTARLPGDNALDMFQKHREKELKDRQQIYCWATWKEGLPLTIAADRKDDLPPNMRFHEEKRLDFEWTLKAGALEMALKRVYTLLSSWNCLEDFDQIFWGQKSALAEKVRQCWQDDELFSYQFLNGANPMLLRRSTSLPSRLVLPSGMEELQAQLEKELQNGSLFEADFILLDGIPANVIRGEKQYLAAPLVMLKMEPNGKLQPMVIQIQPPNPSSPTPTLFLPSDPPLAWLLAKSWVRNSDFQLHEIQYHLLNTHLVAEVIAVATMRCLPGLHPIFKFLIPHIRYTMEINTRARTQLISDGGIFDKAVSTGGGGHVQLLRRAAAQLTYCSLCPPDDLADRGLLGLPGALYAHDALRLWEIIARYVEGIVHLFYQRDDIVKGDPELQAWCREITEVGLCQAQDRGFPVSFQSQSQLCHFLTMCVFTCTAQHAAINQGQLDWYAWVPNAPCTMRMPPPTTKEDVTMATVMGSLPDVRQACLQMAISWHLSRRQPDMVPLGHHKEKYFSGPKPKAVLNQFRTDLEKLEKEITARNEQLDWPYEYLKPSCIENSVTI
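Purified human 12hLO (150 nM final) in 25 mM Hepes, 0.01% Triton X-100, pH 7.0 was preincubated 15 min at room temperature with compound. Then 40 uM arachidonic acid was added, 30 min. Hydroperoxide was read by Fe-XO absorbance ratio 573/405 nm.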
Starred values were filed as active, the others as inactive; u = inconclusive; x = no result given; [ ] = remark or other dose. Many of the other results were omitted from the sample, so hits are more common in it than they were. Unless noted, the call rests on the fitted dose curve; in most records, active means well fitted curve in the direction sought with a large enough effect; inconclusive means small, poorly fitted or top-dose-only effect, or another doubt; inactive means no such curve, though single readings can be large; an effect the other way counts as inactive or inconclusive. Unless noted, on the % scale 0 is the no-effect control and ±100 the full control effect.

SMILES	HT1080-NT tox	DT40 TDP1 CPT	DT40 TDP1 no CPT	HT1080 IDH1KD tx	IL1B secr inh	ALOX12 inh
Cc1nc(N2N=C(c3ccc(Cl)cc3)CC2c2ccco2)sc1C(=O)N(C)C (stereo not drawn)	-24%	21µM*	16µM*	u	u	u
C=CCNc1nnc(SC2CC(=O)N(c3ccc(OCCC)cc3)C2=O)s1 (stereo not drawn)	u	1.8µM*	4.1µM*	u	9	-8%
O=C(Cc1cccs1)N1CCC(Oc2ccccc2)C1 (stereo not drawn)	x	x	x	x	x	50µM*
COc1ccc(Cn2c(=O)[nH]c3cc(C(=O)N4CCN(c5ccccc5)CC4)ccc3c2=O)cc1	18%	-8%	u	8%	20	-21%
CCOC(=O)C1CCN(CC(=O)Nc2ccc(S(=O)(=O)N3CCC(C)CC3)cc2)CC1	0%	u	21µM*	0%	18	-1%
CN(Cc1cnc2nc(N)nc(N)c2n1)c1ccc(C(=O)NC(CCC(=O)O)C(=O)O)c2ccccc12 (stereo not drawn)	u	0.092µM*	0.052µM*	0.0058µM*	24	-2%
COc1ccc(S(=O)(=O)NCC(=O)N(CC(=O)NCC2CCCO2)Cc2ccc(F)cc2)cc1 (stereo not drawn)	3%	-14%	-11%	0%	-23	-8%
Cc1cn2nc(-c3nc(C4CCCN(C(=O)Cc5ccc(F)cc5)C4)no3)cc2c(=O)[nH]1 (stereo not drawn)	x	x	x	x	x	55%
COc1ccc(NC(=O)CN2C(=O)C(C)(C)c3cc(S(=O)(=O)N4CCCC4)ccc32)cc1Cl	x	x	x	x	x	11%
C=CCN1C(=O)/C(=C/c2ccc(OC(C)=O)c(OCC)c2[N+](=O)[O-])SC1=S	9.2µM*	u	u	21µM*	-76*	u
O=c1nccc(N/N=C/c2ccccc2O)[nH]1	1.2µM*	0.23µM*	0.33µM*	u	47	4%
Cc1c(Cl)cccc1NC(CC(=O)c1ccccc1)C(=O)O (stereo not drawn)	4%	15µM*	u	2%	-3	u
CC(=O)c1ccc(NC(=O)NC[C@@H]2C=C(C)[C@H](CC(=O)N(C)Cc3cccnc3)C[C@H]2C(C)C)cc1	x	x	x	x	x	-29%
COc1cccc(C(=O)NCC(=O)O)c1	x	x	x	x	x	-26%
Cc1ccc(C(C(=O)NCc2cc(C)nn2C)N(C)C)cc1 (stereo not drawn)	x	x	x	x	x	-3%
Cc1n[nH]c(C)c1CCC(=O)N1CCC(c2nn(C)c(=O)n2C2CCCC2)CC1	x	x	x	x	x	7%
c1ccc(C(c2ccccc2)N2CC[C@@]3(CCCNC3)C2)cc1	x	u	26µM*	x	x	-5%[57.4 µM]
O=C(C[C@@H]1C/C=C\C[C@H](NC(=O)OCC2c3ccccc3-c3ccccc32)C(=O)OC[C@@H]2CCCN2C1=O)NCCO	-7%	4.6µM*	10µM*	6%	18	u
CCOc1ccccc1N1Cc2cc(C)c(C)cc2C1	0%	26µM*	u	-3%	4	u
